Compounds without any hit were thinned out: in the full panel of roughly 83,000, 20% have a hit.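 How to read the values: 0–100, growth inhibition (40 = 60% inhibited); 0, no net growth; -100 to 0, cell death (-40 = 40% of starting cells died; -100 = all dead).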 Calls of active or inactive are those of the source. Rule for the calls: active = growth percent below 10; inactive = the rest.
Experiments:
Experiment in all cases: NCI-60 one-dose screen, 48 h (100 = growth as untreated, 0 = no growth, -100 = all killed)
Conditions in all cases: 10 µM unless noted
HCT-15 colon = test system: HCT-15 colon
HT29 colon = test system: HT29 colon
SNB-75 CNS = test system: SNB-75 CNS
SNB-19 CNS = test system: SNB-19 CNS
U251 CNS = test system: U251 CNS
PC-3 prostate = test system: PC-3 prostate
SK-MEL-5 melanoma = test system: SK-MEL-5 melanoma
LOX IMVI melanoma = test system: LOX IMVI melanoma
SK-MEL-28 melanoma = test system: SK-MEL-28 melanoma
UACC-62 melanoma = test system: UACC-62 melanoma

Measured: growth

Cc1cc(N/C=c2\sc3ncnn3c2=O)no1
inactive: HCT-15 colon 94.6% | HT29 colon 102% | SNB-75 CNS 91.3% | SNB-19 CNS 95.2% | U251 CNS 105% | PC-3 prostate 97.7% | SK-MEL-5 melanoma 99.2% | LOX IMVI melanoma 97.3% | SK-MEL-28 melanoma 104%

COc1cccc(-n2cc(-c3nc(Cl)c4ccccc4n3)nn2)c1
inactive: HCT-15 colon 98.2% | HT29 colon 53.1% | SNB-75 CNS 72.3% | SNB-19 CNS 94% | U251 CNS 153% | PC-3 prostate 97.5% | SK-MEL-5 melanoma 95.1% | LOX IMVI melanoma 109% | SK-MEL-28 melanoma 95%

COc1c(NC[C@H]2OC(O)[C@H](O)[C@@H](O)[C@@H]2O)c(=O)c1=O (stereo partly specified)
inactive: HCT-15 colon 107% | HT29 colon 118% | SNB-75 CNS 70.9% | SNB-19 CNS 109% | U251 CNS 95.4% | PC-3 prostate 92.7% | UACC-62 melanoma 96.6% | LOX IMVI melanoma 95.5% | SK-MEL-28 melanoma 107%

COc1cc(C2CC(c3c(C)[n+]([O-])c4ccccc4[n+]3[O-])=NN2)cc(OC)c1OC (stereo unspecified)
inactive: HCT-15 colon 97.3% | HT29 colon 120% | SNB-75 CNS 99.4% | SNB-19 CNS 101% | U251 CNS 99.6% | PC-3 prostate 102% | UACC-62 melanoma 105% | LOX IMVI melanoma 98% | SK-MEL-28 melanoma 116%

CC/C=C\C[C@H]1C/C=C2/C(=O)C(Cl)=C[C@@H]2C/C=C\CCCC(=O)O1
active: HCT-15 colon -90.8% | HT29 colon -55.6% | SNB-75 CNS -19.9% | SNB-19 CNS -40.2% | U251 CNS -79.2% | PC-3 prostate -69.9% | UACC-62 melanoma -53.1% | LOX IMVI melanoma -91.4% | SK-MEL-28 melanoma -43%

COc1cc(C2C=C(C)N=C3SC(C)=NN32)cc(OC)c1OC (stereo unspecified)
inactive: HCT-15 colon 95.8% | HT29 colon 102% | SNB-75 CNS 82.5% | SNB-19 CNS 100% | U251 CNS 100% | PC-3 prostate 95.3% | SK-MEL-5 melanoma 101% | LOX IMVI melanoma 96.3% | SK-MEL-28 melanoma 119%

CCC(=O)Oc1ccc2c(c1)CC[C@@H]1[C@@H]2CC[C@]2(C)C[C@H](OC(=O)CC)C[C@@H]12
inactive: HCT-15 colon 38.9% | HT29 colon 110% | SNB-75 CNS 46% | SNB-19 CNS 77.7% | U251 CNS 48.3% | PC-3 prostate 63.1% | SK-MEL-5 melanoma 60.4% | LOX IMVI melanoma 76.8% | SK-MEL-28 melanoma 73.7%

Nc1c(C(=O)Nc2cccc(C(F)(F)F)c2)sc2nc3c(cc12)CCCCC3
inactive: HCT-15 colon 50.5% | HT29 colon 20.6% | SNB-19 CNS 44.8% | PC-3 prostate 53% | SK-MEL-28 melanoma 20.8%
active: SNB-75 CNS -38.2% | U251 CNS -57% | SK-MEL-5 melanoma 0.77% | LOX IMVI melanoma 8.87%

CCN1C(=O)N(CC)C2C1NN=c1s/c(=C\c3ccccn3)c(=O)n12 (stereo unspecified)
active: HT29 colon 6.69% | SNB-75 CNS -24.4%
inactive: HCT-15 colon 33.5% | SNB-19 CNS 34.1% | U251 CNS 28.3% | PC-3 prostate 24.4% | UACC-62 melanoma 39.8% | LOX IMVI melanoma 42.6% | SK-MEL-28 melanoma 57.3%

CCCOC(=O)C1(O)CCCC1
inactive: HCT-15 colon 93.9% | HT29 colon 96.3% | SNB-75 CNS 80.9% | SNB-19 CNS 108% | U251 CNS 104% | PC-3 prostate 96.9% | SK-MEL-5 melanoma 99.4% | LOX IMVI melanoma 108% | SK-MEL-28 melanoma 99.2%

COc1cc(-c2csc(NC(=O)c3cc(C(F)(F)F)cc(C(F)(F)F)c3)n2)cc(OC)c1OC
active: SK-MEL-5 melanoma -30.1%
inactive: HCT-15 colon 15.6% | HT29 colon 21.3% | SNB-75 CNS 52.5% | SNB-19 CNS 29.9% | U251 CNS 21% | PC-3 prostate 10.6% | LOX IMVI melanoma 26.5% | SK-MEL-28 melanoma 40.8%

CS(=O)(=O)N(c1cc(-c2ccc3ncnc(Nc4cccc(Cl)c4)c3c2)cnc1Cl)S(C)(=O)=O
active: SNB-75 CNS -3.18% | UACC-62 melanoma -6.31% | LOX IMVI melanoma 2.19% | SK-MEL-28 melanoma -6.78%
inactive: HCT-15 colon 10.4% | HT29 colon 11.7% | SNB-19 CNS 24.3% | U251 CNS 20.8% | PC-3 prostate 10.7%

Cc1ccc2c(c1)C(C)Cc1c(ncnc1-n1cnc3ccccc31)N2C (stereo unspecified)
inactive: HCT-15 colon 12.3% | SNB-19 CNS 34% | U251 CNS 18.4% | PC-3 prostate 21.9% | SK-MEL-5 melanoma 12.2% | LOX IMVI melanoma 34% | SK-MEL-28 melanoma 61.8%
active: HT29 colon 4.56% | SNB-75 CNS -10.3%

CC(=O)Nc1ccc2c(c1)/C(=C\C=C/c1ccc([N+](C)(C)C)cc1)c1ccccc1-2
inactive: HCT-15 colon 89.1% | HT29 colon 59.2% | SNB-19 CNS 36.6% | U251 CNS 26% | PC-3 prostate 68.4% | SK-MEL-5 melanoma 36.1% | LOX IMVI melanoma 80.1% | SK-MEL-28 melanoma 66.3%
active: SNB-75 CNS -1.84%

Reference: PubChem BioAssay (NCI)
